Experimental data as given in PubChem BioAssay (Tox21).
Where “and” joins values, the source holds several entries; their conditions need not be identical. Equal entries are not always repeated. Inconclusive results are not listed. Where a structure was tested more than once in an assay, its records may differ in their call. Calls of active or inactive are those of the source. The call rests on the fitted dose curve; in most records, active means well fitted curve in the direction sought with a large enough effect in the repeat runs; inconclusive means weak or mixed curves; inactive means no such curve, though single readings can be large; an effect the other way counts as inactive or inconclusive. Starred links: 1 amine or outer side, 2 acyl side, 3 side chain; linkers in the order of their positions; H or OH if unused. Positions of bridges follow the written chain, without caps; N, C: chain ends. Non-standard residues stand in square brackets, D forms with d. Residues, ends and D or L forms follow the SMILES beside them. Chains are numbered I, II in the order given. Actinocin(9to1) = Cc1c2oc3c(C)ccc(C(=O)[*:1])c3nc-2c(C(=O)[*:2])c(N)c1=O; NMeV = CN[C@H](C(=O)O)C(C)C; Sar = CNCC(=O)O

Columns and labels:
[1] = A CellTox Green Cytotoxicity Assay to monitor cytotoxicity in HEK293 cells - 32 hour (AID 1224881); details: CellTox Green fluorescence; series mostly up to 76.8 µM; further: nearly all actives have a fitted effect of over 40% in size; further: potency means the concentration at half of the fitted maximal effect
Outline: (§1)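 Real-time, in one plate: 600 HEK293 cells/well with dead-cell DNA dye, pinned compound after 5 h, 37 C incubation over 40 h; viable cells give no appreciable fluorescence.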

[2] = A CellTox Green Cytotoxicity Assay to monitor cytotoxicity in HepG2 cells - 0 hour (AID 1224882); details: CellTox Green fluorescence; series mostly up to 76.8 µM; further: nearly all actives have a fitted effect of over 35% in size
Outline: (§2)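 Cytotoxicity was tracked as dead-cell DNA fluorescence in HepG2 cells treated with test compounds at 37 C; each time-point value comes from one kinetic series spanning 0, 8, 16, 24, 32 and 40 h.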

[3] = A CellTox Green Cytotoxicity Assay to monitor cytotoxicity in HepG2 cells - 32 hour (AID 1224883); details: CellTox Green fluorescence; series mostly up to 76.8 µM; further: nearly all actives have a fitted effect of over 50% in size; further: potency means the concentration at half of the fitted maximal effect
Outline: as §2

[4] = qHTS RealTime-Glo MT Cell Viability Assay in HepG2 cells - 16 hour (AID 1224885); details: RealTime-Glo luminescence; series mostly up to 76.8 µM; further: nearly all actives have a fitted effect of over 50% in size; further: potency means the concentration at half of the fitted maximal effect
Outline: (§3)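 HepG2 cells were seeded at 600 cells/well together with NanoLuc luciferase and a cell-permeant prosubstrate, preincubated 5 h at 37 C/5% CO2, then pin-dosed with compounds in DMSO. Nonlytic luminescence from viable cells was read at each time point.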

[5] = qHTS RealTime-Glo MT Cell Viability Assay in HEK293 cells - 24 hour (AID 1224886); details: RealTime-Glo luminescence; series mostly up to 76.8 µM; further: nearly all actives have a fitted effect of over 50% in size; further: potency means the concentration at half of the fitted maximal effect
Outline: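 HEK293 cells were seeded at 600 cells/well together with NanoLuc luciferase and cell-permeant prosubstrate, preincubated 5 h at 37 C/5% CO2, then given compound in DMSO by pintool. Luminescence from viable-cell prosubstrate reduction was read repeatedly over 40 h.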

[6] = A CellTox Green Cytotoxicity Assay to monitor cytotoxicity in HEK293 cells - 16 hour (AID 1224888); details: CellTox Green fluorescence; series mostly up to 76.8 µM; further: nearly all actives have a fitted effect of over 35% in size; further: potency means the concentration at half of the fitted maximal effect
Outline: as §1

[7] = qHTS RealTime-Glo MT Cell Viability Assay in HepG2 cells - 0 hour (AID 1224889); details: RealTime-Glo luminescence; series mostly up to 76.8 µM; further: nearly all actives have a fitted effect of over 50% in size
Outline: as §3

[8] = A CellTox Green Cytotoxicity Assay to monitor cytotoxicity in HepG2 cells - 8 hour (AID 1224890); details: CellTox Green fluorescence; series mostly up to 76.8 µM; further: nearly all actives have a fitted effect of over 45% in size; further: potency means the concentration at half of the fitted maximal effect
Outline: as §2

[9] = A CellTox Green Cytotoxicity Assay to monitor cytotoxicity in HEK293 cells - 8 hour (AID 1224884); details: CellTox Green fluorescence; series mostly up to 76.8 µM; further: nearly all actives have a fitted effect of over 35% in size
Outline: as §1

[10] = qHTS RealTime-Glo MT Cell Viability Assay in HEK293 cells - 8 hour (AID 1224887); details: RealTime-Glo luminescence; series mostly up to 76.8 µM; further: nearly all actives have a fitted effect of over 50% in size; further: potency means the concentration at half of the fitted maximal effect
Outline: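 Kinetic, non-lysing viability readout. Seed HEK293 (600/well) with reagent, incubate 5 h at 37 C/5% CO2, pin 23 nL compound in DMSO, incubate at 37 C, read luminescence at 0, 8, 16, 24, 32, 40 h.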

Measured: Potency
On the % scale 0 is the no-effect control and ±100 the full control effect.

Cc1c2oc3c(C)ccc(C(=O)N[C@@H]4C(=O)N[C@H](C(C)C)C(=O)N5CCC[C@H]5C(=O)N(C)CC(=O)N(C)[C@@H](C(C)C)C(=O)O[C@@H]4C)c3nc-2c(C(=O)N[C@@H]2C(=O)N[C@H](C(C)C)C(=O)N3CCC[C@H]3C(=O)N(C)CC(=O)N(C)[C@@H](C(C)C)C(=O)O[C@@H]2C)c(N)c1=O (I: T[dV]P[Sar][NMeV] / II: T[dV]P[Sar][NMeV]; ester I:1-I:C, II:1-II:C; linker I:N-II:N via Actinocin(9to1))
active: [3] 21.3 nM | [4] 8.47 µM and 9.52 µM | [5] 16.9 nM and 23.9 nM
not listed: [9] | [10]
inactive: all other assays above

CN(C)c1ccc(C(=C2C=CC(=[N+](C)C)C=C2)c2ccccc2)cc1
active: [1] 15.1 µM [middle of 4 runs] | [4] 10.7 µM [middle of 4 runs] | [5] 2.39 µM [middle of 4 runs] | [10] 13.8 µM and 10.7 µM and 13.4 µM | [8] 21.9 µM and 8.49 µM
inactive: [2] | [9] | [7]

O=C(O)c1cccc(C(=O)O)c1
not listed: [4] | [9]
inactive: all other assays above

CCCOC(=O)c1cc(O)c(O)c(O)c1
not listed: [5] | [9] | [10]
inactive: all other assays above

OCCN1CCNCC1
active: [5] 7.9 µM
not listed: [4] | [9]
inactive: all other assays above

CC(=O)OCC1=C(C(=O)O)N2C(=O)[C@@H](NC(=O)Cc3cccs3)[C@H]2SC1
not listed: [4] | [9]
inactive: all other assays above

C=CC(=O)OCCCCCCCC
not listed: [4] | [9]
inactive: all other assays above

C=CC(=O)OCCCCCCOC(=O)C=C
active: [5] 43.6 µM
not listed: [1] | [4] | [10]
inactive: all other assays above

CCCCC/C=C/CC1CC(=O)OC1=O (centres undefined)
inactive: [1] | [2] | [3] | [5] | [7] | [8]

Nc1nc(=S)c2[nH]cnc2[nH]1
active: [5] 21.9 µM
not listed: [4] | [9]
inactive: all other assays above

CCCCCCCCCCCCc1ccccc1O
active: [1] 43.1 µM and 38.9 µM | [3] 19500 nM | [5] 43.1 µM and 49 µM | [10] 43.1 µM and 38.9 µM | [6] 43.1 µM and 38.9 µM
inactive: [2] | [7]
inactive and 21.9 µM (active): [8]

N[C@@H]1CONC1=O
inactive: [1] | [9] | [5] | [10] | [6] | [7]

CC1=CC(=O)c2ccccc2C1=O
inactive: [2] | [7]
active: [1] 19.5 µM and 26.8 µM | [3] 43.6 µM and 26.8 µM | [4] 43.6 µM | [5] 15.5 µM | [10] 7.76 µM and 16.9 µM | [6] 21.9 µM and 26.8 µM | [8] 54.9 µM and 23.9 µM

CC(C)(C)c1cc(C(C)(C)C)c(O)c(C(C)(C)C)c1
active: [1] 54.9 µM and 34.7 µM
not listed: [3] | [6]
inactive: all other assays above

CC(=O)OCCOCCOCCOC(C)=O
not listed: [4] | [9] | [10]
inactive: all other assays above
